GSTO1 inh = blocks human GSTO1 in RBBP9 counter-screen | P78417 | recombinant GSTO1, activity-based probe fluorescence polarization | inhibition, % at 5.96 µM | actives 1.1% (n = 300,000) | AID 1974;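 active = inhibition above the campaign mean inhibition plus 3 SD, cut at about 35% in these data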
PME-1 inh = blocks human protein phosphatase methylesterase 1; Q9Y570; recombinant PME-1, FP-Rh probe fluorescence polarization; inhibition, % at 5.9 µM; actives 0.53% (n = 320,000); AID 2130;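 active = inhibition above the campaign mean of all compounds plus 3 SD, cut at about 26% in these data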;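 also: competitive labeling of PME-1 active site by serine hydrolase directed probe; inhibitors block probe labeling so polarization falls and inhibition rises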
Fam108B inh = blocks mouse Fam108B hydrolase in RBBP9 counter-screen | inhibition, % at 9.51 µM | actives 0.33% (n = 300,000) | recombinant Fam108B, FP-Rh probe fluorescence polarization;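 active = inhibition above the screen mean inhibition plus 3 SD, computed separately per campaign, cut at about 18% in these data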;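 also: inhibitors lower polarization as less probe binds the enzyme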
PAD4 FP inh = inhibitors of human PAD4; recombinant PAD4, RCA probe fluorescence polarization; actives 0.41% (n = 330,000); Q9UM07; AID 485272; inhibition, % at 6.36 µM;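 active = percent inhibition above a cutoff equal to the mean of all tested compounds plus 3 SD, cut at about 15% in these data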
LYPLA1 inh = LYPLA1 (human) inhibition in PME1 counter-screen | O75608 | recombinant LYPLA1, FP-Rh probe fluorescence polarization | inhibition, % at 5.9 µM | actives 0.16% (n = 320,000) | AID 2174;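 active = inhibition above the mean of all tested compounds plus 3 SD, set per campaign, cut at about 14% in these data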;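 also: inhibitors block serine hydrolase probe labeling of LYPLA1 so polarization falls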
Target sequence (O75608 whole entry, looked up): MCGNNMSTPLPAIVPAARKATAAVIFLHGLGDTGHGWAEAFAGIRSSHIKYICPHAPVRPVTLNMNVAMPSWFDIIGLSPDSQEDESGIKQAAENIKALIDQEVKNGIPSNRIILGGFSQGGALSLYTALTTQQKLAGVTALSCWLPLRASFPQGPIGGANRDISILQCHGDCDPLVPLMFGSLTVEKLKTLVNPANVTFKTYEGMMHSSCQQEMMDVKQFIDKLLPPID
LYPLA2 counter = LYPLA2 (human) inhibition in PME1 counter-screen. O95372. recombinant LYPLA2, FP-Rh probe fluorescence polarization. inhibition, % at 5.9 µM. actives 0.38% (n = 320,000);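 active = inhibition above the screen-wide mean plus 3 SD, limit set per campaign, cut at about 26% in these data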
Target sequence (O95372 whole entry, looked up): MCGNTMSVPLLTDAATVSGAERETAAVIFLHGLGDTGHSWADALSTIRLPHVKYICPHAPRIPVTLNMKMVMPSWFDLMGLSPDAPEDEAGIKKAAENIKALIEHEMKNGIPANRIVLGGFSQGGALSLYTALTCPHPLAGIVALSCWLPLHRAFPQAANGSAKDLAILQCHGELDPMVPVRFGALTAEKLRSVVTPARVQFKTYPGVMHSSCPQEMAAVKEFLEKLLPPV
LYPLA2 conf = LYPLA2 (human) inhibition, confirmation counter-screen. shares compounds with LYPLA2 counter. recombinant LYPLA2, FP-Rh probe fluorescence polarization. inhibition, % at 5.9 µM. actives 72% (n = 1,100);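 active = mean inhibition across replicates above the hit cutoff set in the primary screen, cut at about 26% in these data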;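 also: blocked labeling of the enzyme by serine hydrolase FP-Rh probe lowers polarization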
LYPLA2 ABPP = LYPLA2 (human) inhibition, late stage results; shares compounds with LYPLA2 counter; rhLYPLA2 in mouse brain proteome, gel ABPP FP-Rh; inhibition, % at 20 µM; actives 30% (n = 150); AID 652029;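 active = inhibition of LYPLA2 enzyme probe labeling above about 50%, limit read from the data; inactive = inhibition below that limit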;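 also: loss of FP-Rh probe labeling of the LYPLA2 gel band measured as band density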
A number is an active result; . = inactive; / = no result shown. Rows were chosen to be rich in hits. Some 1.8% of all compounds tested hit in one or more screens of this group.

SMILES	GSTO1 inh	PME-1 inh	Fam108B inh	PAD4 FP inh	LYPLA1 inh	LYPLA2 counter	LYPLA2 conf	others
CCc1nnc(NS(=O)(=O)c2ccc(N/C=C(\C=O)c3nc4cc(Cl)ccc4o3)cc2)s1	.	.	.	.	.	29	43
COc1ccc(N2C(=O)CS/C2=N\C(=S)Nc2ccccc2)cc1	.	.	.	.	.	.	/
O/N=C1\CCCc2oc3c(c21)CCCC3	.	.	.	.	.	.	/
CC(C)CCNC(=O)C1CC(c2ccc(C(F)(F)F)cc2)=NO1 (centres undefined)	.	.	.	.	.	.	/
COc1ccccc1-c1nnc(SCC(=O)NC2CC2)n1C	/	.	/	.	.	.	/
O=[N+]([O-])c1ccc(CN2CCN(c3ccc([N+](=O)[O-])cc3)CC2)cc1	.	.	.	.	.	47	31
CCOC(=O)N/N=C/c1ccccc1F	.	.	.	.	.	.	/
CSCCC(NS(=O)(=O)c1ccc(C)cc1)C(=O)N1CCCCCCC1 (centres undefined)	/	.	/	.	.	.	/
Cc1cc(C)cc(OCC(O)CN2CCC(CN3C(=O)c4cccc5cccc(c45)C3=O)CC2)c1 (centres undefined)	.	.	.	.	.	46	49
CCCCCC1CC(CC(=O)Nc2ccc([N+](=O)[O-])cc2)OC1=O (centres undefined)	.	.	.	.	.	34.6	36.8
O=C1CC(c2ccc(OCCCCCOc3ccc(C4CC(=O)NC4=O)cc3)cc2)C(=O)N1 (centres undefined)	.	.	.	.	.	40	53	LYPLA2 ABPP=.
Cc1coc2c1C(=O)C(=O)c1c-2ccc2c1CCCC2(C)C	.	.	.	.	.	34.9	56.3
O=C(CN1C(=O)c2ccccc2C1=O)c1ccccc1	.	.	.	.	.	.	/
CCc1ccc(C(=O)Cn2cnc3cc([N+](=O)[O-])ccc3c2=O)cc1	.	.	.	.	.	46	37
Cc1ccc(CNC(=O)C2CCCN2C(=O)Nc2cccc(Cl)c2)cc1 (centres undefined)	.	.	.	.	.	.	/
Cc1ccc(C)c(S(=O)(=O)NCc2ccc(C(=O)N3CCC(Cc4ccccc4)CC3)cc2)c1	.	.	.	.	.	45	47
O=C(NCc1ccco1)/C(=C\c1ccc(F)cc1)NC(=O)c1ccco1	.	.	.	.	.	.	/
COc1cc(C=NNC(=O)C(NC(=O)c2ccccc2)c2n[nH]c(=O)c3ccccc23)ccc1OCC(N)=O (centres undefined)	/	/	/	/	/	/	/	LYPLA2 ABPP=61.0
Cn1nccc1C(=O)N1CCCC(N2CCN(c3cccc(C(F)(F)F)c3)CC2)C1 (centres undefined)	.	.	.	.	.	54.0	52.5	LYPLA2 ABPP=.
O=C(NCC(=O)N1CCN(C/C=C/c2ccccc2)CC1)c1ccc(OC(F)F)cc1	/	.	/	.	.	34.7	31.9
COc1ccc(N2CCN(CCCNC(=O)CCCn3c(=O)[nH]c4ccsc4c3=O)CC2)cc1	.	.	.	.	.	.	/
CCCN(CCC)C(=O)c1ccc2nc(-c3ccc(OC)c(OC)c3)c(-c3ccc(OC)c(OC)c3)nc2c1	.	.	.	.	.	.	/
Cc1nn(-c2ccccc2)c2c1C(c1ccc([N+](=O)[O-])cc1)C(C#N)=C(N)O2 (centres undefined)	.	.	.	.	.	.	/
COc1ccc(C(=O)C(C)Sc2nnc(C3CC3)n2C2CC2)cc1 (centres undefined)	/	.	/	.	.	.	/
Cc1cccc(NC(=O)CN2C(=O)S/C(=C\c3cccn3-c3cccc(C(=O)O)c3)C2=O)c1	.	.	.	.	.	67	63	LYPLA2 ABPP=94
CCOC(=O)c1ccccc1-n1c(C)cc(C2N=C(N)Nc3nc4ccccc4n32)c1C (centres undefined)	.	.	.	.	.	71	77
Cc1c(C(=O)N2CCN(S(=O)(=O)c3ccccc3)CC2)oc2ccc(Br)cc12	/	/	/	.	/	/	/
O=[N+]([O-])c1cnc(Nc2ccc(Cl)cn2)c([N+](=O)[O-])c1	.	.	.	.	.	29.1	32.4
